We go through 40 molecules from PubChem BioAssay (Tox21).

Results filed as inconclusive are left out. Where a call stands in place of a potency, no number is given. Calls of active or inactive are those of the source. Calls follow the shape of the dose curve; as a rule, active = well fitted cell-killing curve with a large enough effect in the repeat runs; inconclusive = weak or mixed curves, or effect the other way; inactive = flat fitted curve, though single readings scatter.

The nature of this test: qHTS assay to identify small molecule agonists of the estrogen receptor beta (ER-beta) signaling pathway - cell viability counter screen (AID 1259380). Also: nearly all actives have a fitted effect of over 30% in size. The conditions noted are these: ER-beta-bla HEK293T viability, CellTiter-Glo luminescence, 16 h; series mostly up to 92.4 µM. The text has this:
National Center for Advancing Translational Sciences [NCATS]
NIH Chemical Genomics Center [NCGC]
U.S. Environmental Protection Agency [EPA]
National Institutes of Environmental Health Sciences [NIEHS]
National Toxicology Program [NTP]
U.S. Food and Drug Administration [FDA]
Estrogen receptor (ER), a nuclear hormone receptor, plays an important role in development, metabolic homeostasis and reproduction. Two subtypes of ER, ER-alpha and ER-beta, have similar expression patterns with some uniqueness in both types. Endocrine disrupting chemicals (EDCs) and their interactions with steroid hormone receptors like ER causes disruption of normal endocrine function. To identify the compounds that activate ER signaling, an ER beta-UAS-bla GripTite cell line (Life Technologies, Madison, WI, USA) containing a beta-lactamase reporter gene under the control of an UAS response element was used to screen Tox21 10K compound library. The cytotoxicity of the Tox21 compound library against the ER-beta-bla cell line was tested in parallel by measuring the cell viability using CellTiter-Glo assay in the same wells.
Tox21 Assay Protocol Summary:
ER-beta-UAS-bla HEK293T cells were dispensed at 2,000 cells/5 uL of assay medium containing 2% charcoal stripped FBS per well into black wall/clear-bottom 1536-well plates using a Multidrop Combi (ThermoFisher Scientific, Waltham, MA) dispenser. After the assay plates were incubated at a 37C and 5% CO2 for 6 hr, 23 nL of compounds dissolved in DMSO, positive controls or DMSO only was transferred to the assay plate by a Pintool station (Kalypsys, San Diego, CA). The plates were incubated at 37C and 5% CO2 for 16 hr. Then 1 uL of LiveBLAzerTM B/G FRET substrate was added using a BioRAPTR FRD (Flying Reagent Dispenser, Aurora Discovery, San Diego, CA) and then the plates were incubated at room temperature for 2 hours, and fluorescence intensity was measured by an Envision plate reader (PerkinElmer, Shelton, CT). For cell viability readout that measures cytotoxicity, 4 uL/well of CellTiter-Glo reagent was added into the assay plates using a FRD. After 30 min incubation at room temperature, the luminescence intensity in the plates was measured using a ViewLux (PerkinElmer) plate reader.
On to `CO[C@@]1(NC(=O)C(C(=O)O)c2ccc(O)cc2)C(=O)N2C(C(=O)O)=C(CSc3nnnn3C)CO[C@@H]21` (stereo not given in full), for which the Potency result is “inactive”.

Consider `O=Cc1cccc(Br)c1`, for which the Potency entry is “inactive”.

Turning to `NC(N)=NCCN1CCCCCCC1`, the activity change, negative = cytotoxicity was 2.58% [at 0.349 µM] (inactive).

With `O=C(O)CCCC[P+](c1ccccc1)(c1ccccc1)c1ccccc1`, the Potency result is “inactive”.

In the case of `CCOC(=O)COC(=O)c1ccccc1C(=O)OCC`, the Potency entry was “inactive”.

Regarding `c1ccc2sc(SN3CCOCC3)nc2c1`, the Potency entry is “inactive”.

In the case of `OCCCCCO`, the Potency result was “inactive”.

As for `N[C@H](C(=O)O)[C@@H](O)c1ccc(O)c(O)c1`, the Potency entry was “inactive”.

On to `CC[N+](C)(CC)CCOC(=O)C1c2ccccc2Oc2ccccc21`, for which the Potency result is “inactive”.

With `COc1ccccc1OCC1CNC(=O)O1` (stereo not given), the Potency result is “inactive”.

As for `Cc1ncc([C@@H](CCCCCCc2ccc3c(n2)NCCC3)CC(=O)O)cn1`, the Potency result is “inactive”.

With `CCCCCCCCCC[N+](C)(C)[O-]`, the Potency entry is “inactive”.

For the molecule `CCCCCCCCCCCCCCC(=O)O`, the Potency result was “inactive”.

Consider `CC1=NN(c2cccc(S(=O)(=O)O)c2)C(=O)C1`, for which the Potency result was “inactive”.

On to `Cc1ccc(C(=O)c2ccccc2)cc1`, for which the Potency entry was “inactive”.

For `CO/N=C(\C(=O)N[C@@H]1C(=O)N2C(C(=O)O)=C(CSc3nc(=O)c(O)nn3C)CS[C@H]12)c1csc(N)n1`, the Potency result is “inactive”.

For the molecule `C=COC(=O)C(C)(CC)CCC(C)C` (stereo not given), the Potency result was “inactive”.

Turning to `O=C(CO)[C@@H](O)[C@H](O)[C@@H](O)CO`, the Potency entry is “inactive”.

For `CC(N)C12CC3CC(CC(C3)C1)C2` (stereo not given), the Potency result is “inactive”.

As to `CC(=O)c1ccccc1[N+](=O)[O-]`, the Potency result is “inactive”.

Take `CN(C)CCCCCCN(C)C`: the Potency result was “inactive”.

`c1coc(CNc2ncnc3nc[nH]c23)c1`: the Potency entry was “inactive”.

Turning to `CC(CC=O)CC(C)(C)C` (stereo not given), the Potency entry is “inactive”.

On to `CC1(C)[C@@H]2CC[C@@]1(C)[C@H](O)C2`, for which the Potency entry was “inactive”.

As for `O=S(=O)(O)c1cccc2c(S(=O)(=O)O)cccc12`, the Potency result is “inactive”.

`CCC(C)(CN(C)C)OC(=O)c1ccccc1` (stereo not given): the Potency result is “inactive”.

For `O=C(O)c1cc(C(=O)O)cc(C(=O)O)c1`, the Potency entry is “inactive”.

On to `O=C(O)CCSCCC(=O)O`, for which the Potency entry is “inactive”.

On to `CCCCCCC1CCC(=O)O1` (stereo not given), for which the Potency entry was “inactive”.

With `O=S(=O)(O)c1cccc(S(=O)(=O)O)c1`, the Potency entry was “inactive”.

As for `[K+]`, the Potency result was “inactive”.

As to `Cc1nc(C2CCCCC2)c(-c2ccc(S(N)(=O)=O)c(F)c2)o1`, the Potency entry was “inactive”.

Turning to `CCCc1ncc(C[n+]2ccccc2C)c(N)n1`, the Potency result is “inactive”.

As for `NC(=O)N1c2ccccc2CC(=O)c2ccccc21`, the Potency entry was “inactive”.

In the case of `FB(F)F`, the Potency entry was “inactive”.

In the case of `CCCC(C)C(=O)OCC` (stereo not given), the Potency entry was “inactive”.

For the molecule `COCCOC[C@H](CC1(C(=O)NC2CCC(C(=O)O)CC2)CCCC1)C(=O)Oc1ccc2c(c1)CCC2` (stereo not given in full), the Potency result was “inactive”.

As for `O=[N+]([O-])c1ccc(/C=N\O)o1`, the Potency entry was “inactive”.

For `CCCCCCC#CC(=O)OC`, the Potency entry was “inactive”.

Consider `Cc1ccc(-c2ncc(Cl)cc2-c2ccc(S(C)(=O)=O)cc2)cn1`, for which the Potency entry is “inactive”.
